From PubChem BioAssay come the findings set out here.

Assay [1] concerns the target Nuclear receptor coactivator 3 (Homo sapiens) (UniProt Q9Y6Q9). The assay is described as follows: SRC3 coactivator transcriptional activity inhibitors, confirmation, cell-based, luminescence, quadruplicate (AID 588792;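 active means mean inhibition over 43.08%, the solvent-only control mean plus 3 SD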;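 further: 0% = DMSO treated cells and 100% = gossypol at 36 µM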). The following applies: HEK293 GAL4-SRC3 luciferase reporter, at 3.6 µM, hits give high values.
Assay [2] concerns transactivating tegument protein VP16 (Human herpesvirus 1), Gal4-VP16 luciferase reporter. Nature of the assay: VP16 transactivation inhibitors, counter-screen for SRC3 inhibitor project, cell-based, luminescence, high throughput (AID 588794; in the data active means inhibition above about 30%). The following applies: mammalian cells, VP16-driven luciferase reporter luminescence; at 3.6 µM; hits give high values. A general note: Counterscreens check selectivity or assay interference.

The nature of assay [3]: StAR promoter reporter inhibitors, counter-screen for LRH-1 inverse agonist project, cell-based, luminescence, high throughput (AID 651611; in the data active means inhibition above about 28%). Particulars: StAR promoter luciferase reporter counterscreen, at 3.6 µM, hits give high values.
For assay [4], the target named is Nuclear receptor subfamily 5 group A member 2 (Homo sapiens) (UniProt O00482). The assay is described as follows: LRH-1 (NR5A2) inverse agonists, retest, confirmation, cell-based, luminescence (AID 651613; in the data active means inhibition above about 42%;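 further: HEK293T cells co-transfected with LRH-1 and StAR promoter luciferase reporter; 0% = vehicle wells and 100% = parental cells lacking receptor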). Particulars: cell-based LRH-1 luciferase reporter, inverse agonism; at 3.6 µM; hits give high values. (In general: A reporter such as luciferase makes a cellular process visible.)
Sequence of Nuclear receptor subfamily 5 group A member 2 (Homo sapiens) (O00482 whole entry, looked up): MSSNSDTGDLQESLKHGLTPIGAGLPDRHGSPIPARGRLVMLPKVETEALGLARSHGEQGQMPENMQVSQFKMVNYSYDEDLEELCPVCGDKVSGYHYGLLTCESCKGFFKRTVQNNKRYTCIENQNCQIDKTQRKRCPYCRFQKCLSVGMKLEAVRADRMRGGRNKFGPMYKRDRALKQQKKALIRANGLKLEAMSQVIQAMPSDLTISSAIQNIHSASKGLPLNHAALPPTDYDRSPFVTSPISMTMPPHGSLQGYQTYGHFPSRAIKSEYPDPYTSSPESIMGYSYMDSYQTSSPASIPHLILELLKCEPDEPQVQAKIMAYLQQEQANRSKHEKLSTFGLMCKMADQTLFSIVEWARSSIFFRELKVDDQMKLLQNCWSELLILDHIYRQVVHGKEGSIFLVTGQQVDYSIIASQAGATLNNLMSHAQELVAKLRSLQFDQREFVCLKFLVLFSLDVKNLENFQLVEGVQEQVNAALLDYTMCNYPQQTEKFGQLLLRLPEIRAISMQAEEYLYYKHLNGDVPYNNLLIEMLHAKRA

Assay [5] concerns the target Steroidogenic factor 1 (Homo sapiens) (UniProt Q13285). Nature of the assay: SF1 (NR5A1) inverse agonists, counter-screen for LRH-1 inverse agonist project, cell-based, luminescence, high throughput (AID 651614; in the data active means inhibition above about 44%;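 further: cells cotransfected with StAR promoter reporter and SF1 expression vector; 0% = vehicle on cells with receptor and 100% = vehicle on cells lacking receptor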). Particulars: cell-based SF1 luciferase reporter, at 3.6 µM, hits give high values.
Assay [6] in a line: VP16 transactivation reporter inhibitors, counter-screen for LRH-1 inverse agonist project, cell-based, luminescence, high throughput (AID 651615). Particulars: Gal4-VP16 luciferase reporter cells, at 3.6 µM, hits give high values.

A number with no mark means an inactive call. Active and inactive are the calls of the source. Unless noted, no stated cut-off is given here; in the data, active means inhibition above about 33%; inactive means the rest.

Sequence of Nuclear receptor coactivator 3 (Homo sapiens) (Q9Y6Q9 whole entry, looked up, the tested form may be a part): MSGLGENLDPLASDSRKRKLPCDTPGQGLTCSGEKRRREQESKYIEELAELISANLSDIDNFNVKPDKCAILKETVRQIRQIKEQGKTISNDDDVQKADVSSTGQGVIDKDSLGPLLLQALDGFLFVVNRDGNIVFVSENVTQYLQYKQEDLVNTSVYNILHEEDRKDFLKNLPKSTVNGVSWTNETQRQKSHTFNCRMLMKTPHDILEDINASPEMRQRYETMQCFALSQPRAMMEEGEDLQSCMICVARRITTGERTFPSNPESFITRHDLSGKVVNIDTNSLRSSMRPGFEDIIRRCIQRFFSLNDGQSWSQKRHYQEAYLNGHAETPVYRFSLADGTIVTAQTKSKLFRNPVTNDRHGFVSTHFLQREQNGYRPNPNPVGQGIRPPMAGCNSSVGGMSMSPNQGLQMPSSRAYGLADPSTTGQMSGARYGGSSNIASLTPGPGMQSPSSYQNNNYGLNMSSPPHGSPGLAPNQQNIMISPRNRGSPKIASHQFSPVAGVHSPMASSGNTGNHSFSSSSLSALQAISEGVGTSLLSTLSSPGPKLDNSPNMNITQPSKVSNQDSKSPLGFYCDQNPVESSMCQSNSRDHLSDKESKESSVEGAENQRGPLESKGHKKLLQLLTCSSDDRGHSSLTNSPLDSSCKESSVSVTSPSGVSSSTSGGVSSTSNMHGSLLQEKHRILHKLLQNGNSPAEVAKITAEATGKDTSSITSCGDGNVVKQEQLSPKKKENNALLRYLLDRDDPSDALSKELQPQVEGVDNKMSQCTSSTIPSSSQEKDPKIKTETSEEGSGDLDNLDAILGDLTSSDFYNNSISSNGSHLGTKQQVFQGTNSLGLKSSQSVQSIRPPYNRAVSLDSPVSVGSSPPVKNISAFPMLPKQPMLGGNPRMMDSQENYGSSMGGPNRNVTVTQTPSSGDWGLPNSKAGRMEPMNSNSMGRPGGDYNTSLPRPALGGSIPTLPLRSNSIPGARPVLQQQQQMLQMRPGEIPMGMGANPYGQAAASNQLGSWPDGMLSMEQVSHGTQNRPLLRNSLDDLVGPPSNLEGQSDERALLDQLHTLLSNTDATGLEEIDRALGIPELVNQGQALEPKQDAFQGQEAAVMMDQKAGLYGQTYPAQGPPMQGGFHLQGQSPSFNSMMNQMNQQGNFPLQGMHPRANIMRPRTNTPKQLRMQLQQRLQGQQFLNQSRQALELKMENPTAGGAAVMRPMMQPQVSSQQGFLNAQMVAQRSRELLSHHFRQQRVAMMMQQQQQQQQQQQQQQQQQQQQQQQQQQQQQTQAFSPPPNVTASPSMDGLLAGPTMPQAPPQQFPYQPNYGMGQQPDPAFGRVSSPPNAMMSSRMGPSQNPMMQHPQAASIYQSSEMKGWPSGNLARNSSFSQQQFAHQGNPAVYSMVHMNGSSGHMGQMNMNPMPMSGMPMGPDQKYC
Sequence of Steroidogenic factor 1 (Homo sapiens) (Q13285 whole entry, looked up, the tested form may be a part): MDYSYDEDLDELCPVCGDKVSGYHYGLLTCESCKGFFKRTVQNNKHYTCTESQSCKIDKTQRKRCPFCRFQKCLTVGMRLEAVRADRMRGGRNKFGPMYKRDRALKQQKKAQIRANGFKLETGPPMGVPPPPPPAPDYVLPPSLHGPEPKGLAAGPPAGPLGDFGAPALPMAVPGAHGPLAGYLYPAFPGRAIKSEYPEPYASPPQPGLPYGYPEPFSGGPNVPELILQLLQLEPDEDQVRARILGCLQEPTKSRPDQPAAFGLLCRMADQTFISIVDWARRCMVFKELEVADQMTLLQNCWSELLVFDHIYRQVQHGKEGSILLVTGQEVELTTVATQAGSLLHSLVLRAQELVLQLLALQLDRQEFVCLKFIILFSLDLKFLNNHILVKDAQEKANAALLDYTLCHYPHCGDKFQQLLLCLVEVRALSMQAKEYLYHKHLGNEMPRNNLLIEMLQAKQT

As for `CCN(CC)c1ccc(/C=N/NC(=O)c2c(Cl)cnn2C)c(O)c1`, the inhibition (usually the relative decrease from the control value, in per cent) was 64.2% (active) in assay [1]; 72.8% (active) in assay [2]; 83% (active) in assay [3]; 96.4% (active) in assay [4]; 79.9% (active) in assay [5]; 60.9% (active) in assay [6].
Consider `O=C(N/N=C/c1c(O)ccc2ccccc12)c1[nH]ncc1Br`, for which the inhibition in assay [1] is 58.8% (active); in assay [2], 53.9% (active); in assay [3], 77.2% (active); in assay [4], 95.8% (active); in assay [5], 83.8% (active); in assay [6], 73.6% (active).
Regarding `Cc1ccc(C(=O)C[n+]2cc(-c3ccc(C)cc3)n3c2CCCCC3)cc1`, the inhibition in assay [1] is 25.2%; in assay [2], 53.5% (active); in assay [3] it was 38% (active); in assay [4] it was 80.2% (active); in assay [5] it was 75.7% (active); in assay [6], 70.4% (active).
Take `Cc1ccc(OCCN2CCN(c3ncnc4sc(C)c(C)c34)CC2)cc1`: the inhibition in assay [1] was 4.63%; in assay [2], 39.1% (active); in assay [3], 34.8% (active); in assay [4], 56.1% (active); in assay [5] it was 61.3% (active); in assay [6], 53.9% (active).
As for `COc1ccc(C(=O)C2CCCN(Cc3cccn3-c3ccc(Cl)cn3)C2)c(OC)c1` (configuration not stated), the inhibition was 17.1% in assay [1]; 25.5% in assay [2]; 19% in assay [3]; 47.7% (active) in assay [4]; 47.4% (active) in assay [5]; 41.2% (active) in assay [6].
On to `O=C(NC1CCCCCCC1)c1cc(COc2ccc3ncccc3c2)on1`, for which the inhibition is 17.3% in assay [1]; 40.2% (active) in assay [2]; 25.3% in assay [3]; 55% (active) in assay [4]; 54.8% (active) in assay [5]; 51.6% (active) in assay [6].
Turning to `CCN1/C(=C/c2ccc3cc(C)ccc3[n+]2CC)Sc2cc(C)ccc21`, the inhibition in assay [1] was 26.1%; in assay [2] it was 64% (active); in assay [3], 39.8% (active); in assay [4], 108% (active); in assay [5] it was 75.6% (active); in assay [6], 83.3% (active).
